Results on seven compounds are retold here after PubChem BioAssay (NCI).

Some test systems named below: NCI-H23 lung; NCI-H226 lung; NCI-H322M lung; HOP-62 NSCLC; NCI-H460 lung; HOP-92 NSCLC; NCI-H522 lung; A549/ATCC NSCLC; 786-0 renal; COLO 205 colon; DU-145 prostate; K-562 leukemia; MALME-3M melanoma; MDA-MB-231 breast; RXF 393 renal; SF-268 CNS; SF-295 CNS; SF-539 CNS; UACC-257 melanoma; M14 melanoma.
Holding throughout (experiment): NCI-60 one-dose screen, 48 h (100 = growth as untreated, 0 = no growth, -100 = all killed)
What all share (settings): 10 µM unless noted

SMILES strings stand for the structures. Values joined by “and” are separate entries in the source; they are usually repeats but may differ in a detail not shown here. Equal entries are not always repeated. The panel holds about 83,000 compounds, 20% with a hit somewhere; the sample as a whole holds those more often.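 Testing used 96-well plates and a 48-hour single-concentration exposure. Example: -40 means 40% of the starting cells died.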 Unmarked numbers belong to inactive results. Active and inactive are the calls of the source. How the source made its calls: active means growth percent below 10; inactive means the rest.

Turning to `O=C(Nc1ccc(-c2ccc3c(c2)NC(=O)/C3=C\c2ccc[nH]2)cc1)Nc1ccc(Cl)c(C(F)(F)F)c1`, the growth with NCI-H23 lung is 15.4%; with NCI-H226 lung it was 65.8%; in the assay with NCI-H322M lung, 50.6%; with HOP-62 NSCLC, 44.1%; in the assay with NCI-H460 lung it was 4.07% (active); in the assay with HOP-92 NSCLC it was 46.9%. Besides, the growth in the assay with NCI-H522 lung is -15.1% (active); with A549/ATCC NSCLC, 18%; with 786-0 renal, 48.8%; in the assay on COLO 205 colon, 15.4%; in the assay with DU-145 prostate, 44.1%; in the assay with K-562 leukemia it was 15.2%. The growth was 64.4% in the assay on MALME-3M melanoma; 72.2% in the assay with MDA-MB-231 breast; 42.3% in the assay on RXF 393 renal; 46.3% in the assay on SF-268 CNS; 38.4% in the assay on SF-295 CNS; 44.2% in the assay on SF-539 CNS. The growth is 24.5% in the assay with UACC-257 melanoma and 54.8% with M14 melanoma.
Regarding `O=C(Nc1ccc(-c2ccc3c(c2)NC(=O)/C3=C\c2ccc[nH]2)cc1)Nc1cccc(Cl)c1`, the growth is -57.4% (active) in the assay on NCI-H23 lung; 2.01% (active) in the assay with NCI-H226 lung; 14.1% in the assay on NCI-H322M lung; -29.6% (active) in the assay with HOP-62 NSCLC; 1.16% (active) in the assay with NCI-H460 lung; 41.5% with HOP-92 NSCLC. Further, the growth is -51.7% (active) with NCI-H522 lung; -3.34% (active) in the assay with A549/ATCC NSCLC; -41.6% (active) in the assay with 786-0 renal; -58.6% (active) with COLO 205 colon; 24.6% in the assay on DU-145 prostate; 7.56% (active) with K-562 leukemia. Also, the growth in the assay on MALME-3M melanoma was 7.96% (active); in the assay on MDA-MB-231 breast, -23.1% (active); in the assay with RXF 393 renal, -53.6% (active); with SF-268 CNS, 32%; with SF-295 CNS it was -31% (active); in the assay on SF-539 CNS, -79.8% (active). The results for the growth in the assay with UACC-257 melanoma and in the assay on M14 melanoma were 22.3% and 9.34% (active), respectively.
For the compound `COc1ccc2oc(=O)c(-c3csc(N/N=C(\C)c4cc(OC)c(OC)c(OC)c4)n3)cc2c1`, the growth was 84% with NCI-H23 lung; 89.7% in the assay with NCI-H226 lung; 96.8% in the assay with NCI-H322M lung; 109% with HOP-62 NSCLC; 79.1% with NCI-H460 lung; 96.8% with HOP-92 NSCLC. The growth with NCI-H522 lung is 85.8%; with A549/ATCC NSCLC, 101%; in the assay on 786-0 renal it was 90.5%; in the assay on COLO 205 colon, 99.8%; in the assay on DU-145 prostate, 101%; in the assay with K-562 leukemia, 92.3%. Also, the growth was 85% in the assay on MALME-3M melanoma; 86.8% in the assay on MDA-MB-231 breast; 85.7% in the assay with RXF 393 renal; 99.3% in the assay with SF-268 CNS; 92% in the assay with SF-295 CNS; 103% in the assay with SF-539 CNS. Moreover, the results for the growth with UACC-257 melanoma and in the assay on M14 melanoma were 106% and 91.9%, respectively.
Take `CC(=O)Nc1cccc(-n2c(COc3ccc(I)cc3)nc3ccccc32)c1`: the growth is 83.5% and 106% in the assay with NCI-H23 lung; 68.3% and 113% in the assay with NCI-H226 lung; 102% and 107% in the assay on NCI-H322M lung; 118% and 120% in the assay with HOP-62 NSCLC; 103% and 112% in the assay with NCI-H460 lung; 79.9% and 116% in the assay on HOP-92 NSCLC. Further, the growth in the assay with NCI-H522 lung was 70.1% and 111%; in the assay with A549/ATCC NSCLC, 101% and 108%; with 786-0 renal it was 101% and 109%; with COLO 205 colon, 96.9% and 128%; in the assay with DU-145 prostate it was 99.4% and 101%; in the assay with K-562 leukemia, 67.5% and 104%. For the same compound, the growth was 86.9% and 106% with MALME-3M melanoma; 70.7% and 109% with MDA-MB-231 breast; 80.7% and 107% with RXF 393 renal; 81% and 99.1% in the assay with SF-268 CNS; 79.1% and 101% in the assay on SF-295 CNS; 84.5% and 107% in the assay with SF-539 CNS. In addition, the growth in the assay on UACC-257 melanoma was 112% and 106%; in the assay with M14 melanoma, 102% and 115%.
For the compound `COc1ccc2[nH]c(O)c(N=Nc3nc(-c4ccc(C#N)cc4)cs3)c2c1`, the growth with NCI-H23 lung was 55.9%; in the assay with NCI-H226 lung it was 98.4%; with NCI-H322M lung, 83.9%; in the assay on HOP-62 NSCLC, 77.5%; in the assay with NCI-H460 lung, 29.2%; in the assay with HOP-92 NSCLC, 25.1%. For the same compound, the growth in the assay on NCI-H522 lung was 65.4%; with A549/ATCC NSCLC, 51.8%; in the assay with 786-0 renal, -73.4% (active); in the assay with COLO 205 colon it was 86%; with DU-145 prostate it was 52.9%; in the assay on K-562 leukemia it was 67.7%. For the same compound, the growth with MALME-3M melanoma is 15.1%; in the assay with MDA-MB-231 breast, 59.7%; in the assay with RXF 393 renal, 38%; in the assay on SF-268 CNS, 82.6%; in the assay with SF-295 CNS, 68.8%; with SF-539 CNS, 48.9%. Moreover, the growth is 70.6% in the assay with UACC-257 melanoma and 82.3% with M14 melanoma.
With `N#C/C(=C1/C(=O)Nc2ccccc21)c1nnc(NC(=O)c2ccc(-n3c(=O)[nH]c4ccccc4c3=O)cc2)s1`, the growth was 30.4% with NCI-H23 lung; 34.4% in the assay with NCI-H226 lung; 53.6% with NCI-H322M lung; 53.7% with HOP-62 NSCLC; 6.96% (active) with NCI-H460 lung; 56% in the assay on HOP-92 NSCLC. The growth is 14.3% with NCI-H522 lung; 49.8% with A549/ATCC NSCLC; 66.1% in the assay with 786-0 renal; -0.152% (active) with COLO 205 colon; 37.4% in the assay on DU-145 prostate; 15.9% with K-562 leukemia. Moreover, the growth with MALME-3M melanoma was 26.9%; with MDA-MB-231 breast, 4.04% (active); in the assay on RXF 393 renal it was 53.4%; with SF-268 CNS, 65.4%; in the assay on SF-295 CNS, 74.5%; with SF-539 CNS it was 36.4%. The growth is 47.9% in the assay on UACC-257 melanoma and 58.2% in the assay on M14 melanoma.
Consider `COc1cc(C2CC(c3ccc(Cl)cc3)=Nc3c(N)nc(N)nc3N2)ccc1Oc1nc(Nc2ccc(F)cc2)nc(N(C)C)n1` (stereo not given), for which the growth in the assay with NCI-H23 lung was 76.6%; in the assay on NCI-H226 lung, 60.9%; in the assay with NCI-H322M lung, 93.8%; with HOP-62 NSCLC, 74.1%; in the assay on NCI-H460 lung it was 13.5%; in the assay on HOP-92 NSCLC, 12.6%. The growth in the assay with NCI-H522 lung is 38.9%; in the assay on A549/ATCC NSCLC, 47.2%; in the assay with 786-0 renal, 38.2%; in the assay on COLO 205 colon, 55.4%; in the assay with DU-145 prostate, 60%; with K-562 leukemia it was 8.16% (active). In addition, the growth with MALME-3M melanoma was 54.1%; in the assay with MDA-MB-231 breast, 23.8%; in the assay on RXF 393 renal, -4.44% (active); in the assay on SF-268 CNS, 52.2%; with SF-295 CNS, 53.3%; in the assay on SF-539 CNS, 63.7%. For the same compound, the growth in the assay with UACC-257 melanoma was 47.9%; in the assay on M14 melanoma, 43.2%.
